The campaign covered roughly 310,000 compounds. About 14,000 (4.5%) showed an effect of 50% or more. Effects have a minus sign here. The full list was thinned out, with strong results kept by preference.
molecular target: human ether-à-go-go-related gene (hERG) potassium channel (human, UniProt Q12809); test: primary screen, population patch clamp on CHO cells stably expressing hERG; higher = less effect of the substance
Procedure: Briefly, Chinese hamster ovary (CHO) cells stably expressing the hERG channel were dislodged from tissue culture flasks and dispensed into PPC plates. […] During the recording, background leak currents were estimated by a 100 ms step to -80 mV from an initial holding potential of -70 mV and subtracted from the subsequent current measurement. The campaign was conducted in two phases using slight differences in recording protocol. In the first phase, the initial voltage pulse used a 100 ms step to -30 mV from a holding potential of -70 mV, a 2 s conditioning step to +25 mV, and a 2 s test step to -30 mV. During the second phase of the screen, the potential during the conditioning step was raised to +45 mV. In both phases of the campaign, a secondary voltage pulse was applied using the same parameters as the second phase initial pulse. The initial and secondary pulses were applied in the absence of compound, and upon application of 1 μM and 10 μM test concentrations. […]
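Also: peak tail current of the secondary pulse compared with the same well before compound.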

Chain of human ether-à-go-go-related gene (hERG) potassium channel (Q12809 whole entry, looked up): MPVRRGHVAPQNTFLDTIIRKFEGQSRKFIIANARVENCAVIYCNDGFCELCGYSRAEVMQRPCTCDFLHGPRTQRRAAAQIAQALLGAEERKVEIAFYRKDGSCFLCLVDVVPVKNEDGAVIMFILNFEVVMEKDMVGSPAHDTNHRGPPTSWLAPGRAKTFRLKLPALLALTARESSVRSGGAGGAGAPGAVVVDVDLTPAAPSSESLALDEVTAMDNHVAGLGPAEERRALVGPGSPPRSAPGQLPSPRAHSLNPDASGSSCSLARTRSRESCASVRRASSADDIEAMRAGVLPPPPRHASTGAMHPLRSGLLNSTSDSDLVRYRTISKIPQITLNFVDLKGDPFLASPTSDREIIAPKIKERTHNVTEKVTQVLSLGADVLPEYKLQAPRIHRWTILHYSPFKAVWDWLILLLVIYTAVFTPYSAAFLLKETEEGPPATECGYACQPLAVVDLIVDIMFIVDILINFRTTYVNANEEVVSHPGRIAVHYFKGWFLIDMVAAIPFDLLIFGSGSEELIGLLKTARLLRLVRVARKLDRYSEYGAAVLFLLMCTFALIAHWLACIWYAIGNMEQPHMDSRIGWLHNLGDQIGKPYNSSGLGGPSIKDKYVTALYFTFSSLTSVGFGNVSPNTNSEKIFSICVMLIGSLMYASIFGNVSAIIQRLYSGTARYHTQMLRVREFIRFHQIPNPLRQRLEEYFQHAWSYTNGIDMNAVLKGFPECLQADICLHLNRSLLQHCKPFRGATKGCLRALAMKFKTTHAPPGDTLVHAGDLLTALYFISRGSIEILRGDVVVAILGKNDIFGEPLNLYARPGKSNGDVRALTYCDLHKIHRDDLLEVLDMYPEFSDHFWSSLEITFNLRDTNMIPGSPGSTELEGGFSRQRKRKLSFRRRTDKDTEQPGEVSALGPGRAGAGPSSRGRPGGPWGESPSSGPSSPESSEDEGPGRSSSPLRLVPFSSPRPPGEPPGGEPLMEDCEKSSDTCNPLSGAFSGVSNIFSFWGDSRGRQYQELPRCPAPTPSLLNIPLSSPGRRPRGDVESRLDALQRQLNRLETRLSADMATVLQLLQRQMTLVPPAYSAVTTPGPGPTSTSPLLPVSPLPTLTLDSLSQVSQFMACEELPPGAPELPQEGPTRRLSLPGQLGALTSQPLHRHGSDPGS

Row | SMILES | hERG current change (%, negative = inhibition) at 10uM
1 | Cc1c(-c2cccc(Cl)c2)nc2ccccc2c1C(=O)N1CCC2(CC1)OCCO2 | -47.4%
2 | CCOC(=O)C(=O)N/N=C/c1ccco1 | 11.3%
3 | O=C(NCc1cccc(Cl)c1)C1CCC(=O)N(CCN2CCOCC2)C1 (stereo not drawn) | 20.5%
4 | O=C(COc1ccccc1Br)N1CCN(C(=O)c2ccco2)CC1 | -31.3%
5 | Cl.OCCNCc1cc(Br)ccc1OCc1ccc(F)cc1 | -49.7%
6 | CCCCn1nc(C(=O)Nc2cccc(C(=O)NC3CC3)c2)c2ccccc2c1=O | -82.6%
7 | C=CCCCCCCCCC(=O)N1CCN(c2cc3c(cc2F)c(=O)c(C(=O)O)cn3CC)CC1 | 5.07%
8 | CC(C)(C)C(=O)NC(Nc1cccc2cccnc12)C(Cl)(Cl)Cl (stereo not drawn) | -1.6%
9 | CCn1c(SCC(=O)NC(=O)c2ccccc2OC)nc2ccccc21 | -70.8%
10 | COC(=O)c1ccc(COc2ccccc2/C=C(\C#N)C(=O)Nc2ccc(C)cc2C)cc1 | -11.1%
11 | COC(=O)Cn1cc(C(=O)c2ccccc2F)c2ccccc21 | -1.29%
12 | Cn1c(/C=C/c2ccccc2[N+](=O)[O-])nc2ccccc2c1=O | 5%
13 | CCc1ccc(OCC(=O)NCCN(C)C)c(Br)c1 | -58.4%
14 | CCCn1c(-c2cccc([N+](=O)[O-])c2)nc2c1c(=O)[nH]c(=O)n2Cc1ccccc1 | -66.4%
15 | CCOC(=O)Nc1ccc2c(c1)N(C(=O)CN1CCN(C)CC1)c1ccccc1S2.Cl | -64.4%
16 | CCc1ccccc1NC(=S)N(CCc1ccncc1)C(C)C | -29.6%
17 | O=C(CNC(=O)c1cccc(Br)c1)N/N=C/c1ccc[nH]1 | 22.5%
18 | Cc1ccnc(SC2CC(=O)N(c3ccc([N+](=O)[O-])cc3)C2=O)n1 (stereo not drawn) | -26.8%
19 | Cc1cc(C)c(OCC(=O)N/N=C/c2ccco2)c(C)c1 | -3.8%
20 | CC(=O)c1c(N2CCN(C(=O)c3ccco3)CC2)nc(=S)n(-c2ccccc2)c1C | -1.95%
21 | Oc1ccccc1C1=NN(c2ccccc2)C(c2ccc(F)cc2)C1 (stereo not drawn) | 9.68%

Row | SMILES | hERG current change (%, negative = inhibition) at 10uM
22 | COc1cccc(N2CCN(CC(=O)Nc3ccc(S(=O)(=O)N4CCCCCC4)cc3)CC2)c1 | -21.9%
23 | COC(=O)c1cc(NC(=O)c2cccs2)ccc1N1CCOCC1 | -1.74%
24 | O=C(O)CCC(=O)N1CCN(c2ccccn2)CC1 | 9.16%
25 | COc1ccc(N2CCN(Cc3nc4c(c(=O)n(C)c(=O)n4C)n3Cc3cccc(C)c3)CC2)cc1 | -52.3%
26 | COCCNC(=O)c1cc2c(-c3ccccc3F)nn(C)c2s1 | -6.2%
27 | CC1CCC(NC(=O)CCS(=O)(=O)c2ccc3c(c2)oc(=O)n3C)CC1 (stereo not drawn) | 5.15%
28 | COc1ccc(Cl)cc1N1Cc2ccccc2C1 | -3.46%
29 | O=C(O)C(=O)O.O=C(c1ccccc1)N1CCN(C2CCCCCC2)CC1 | -28.8%
30 | COc1cccc(/C=C/C(=O)NNC(=O)c2ccncc2)c1 | -20.5%
31 | O=C(C1CCCN(S(=O)(=O)c2cccs2)C1)N1CCC(N2CCCCC2)CC1 (stereo not drawn) | -61.7%
32 | Cc1cccc(NCC(=O)N/N=C\c2cccc(Oc3ccccc3)c2)c1 | 20.1%
33 | Cc1nccn1CC(=O)N/N=C/c1cc(Br)cs1 | 6.58%
34 | CCOc1ccc(NC(=O)/C=C/c2ccccc2)c([N+](=O)[O-])c1 | -5.94%
35 | O=C(c1ccc(CSCc2ccccc2F)o1)N1CCN(c2ccc(N3CCOCC3)nn2)CC1 | -66.7%
36 | Cc1ccccc1C(=O)NCCCNC(=O)c1cnccn1 | 13.5%
37 | Cc1cc(C)nc(NC(=O)c2ccccc2O)n1 | 18.3%
38 | Br.CCCCn1c(=N)n(CC(=O)c2ccco2)c2ccccc21 | -41.8%
39 | CS(=O)(=O)N1CCc2cc(NC(=O)c3ccc(Cl)cc3Cl)ccc21 | 1.5%
40 | COc1ccc2oc(=O)c(C(=O)N3c4ccccc4CC3C)cc2c1 (stereo not drawn) | -21.6%
41 | COCCNC(=O)CCn1nc(-c2ccc(C)cc2)ccc1=O | -34.4%
42 | CCN1CCCC1CNC(=O)C(=O)Nc1cccc(OC)c1 (stereo not drawn) | -1.67%

Row | SMILES | hERG current change (%, negative = inhibition) at 10uM
43 | O=C(NCCN1CCOCC1)c1ccc(CSc2nc3ccncc3n2Cc2ccc(F)cc2)cc1 | -8.35%
44 | CC(C)CN1CCN(Cc2ccc(C(F)(F)F)cc2)CC1CCO (stereo not drawn) | -56.6%
45 | O=C(CCC(=O)NNC(=O)COc1ccc(Br)cc1)NCc1ccccc1 | 19.6%
46 | COc1ccc(/C(N)=N/OC(=O)Cc2ccc(C)cc2)cc1 | 9.68%
47 | CCOc1ccccc1N1C(=O)NC(=O)/C(=C/c2ccc3c4c(cccc24)CC3)C1=O | 2.74%
48 | COc1ccc(C(=O)N2CCc3cc(OC)c(OC)cc3C2c2ccc(OC)c(OC)c2)cc1 (stereo not drawn) | -12%
49 | COc1ccc(CCNC(=O)C2CCCN(S(C)(=O)=O)C2)cc1OC (stereo not drawn) | 12%
50 | CCC(Sc1nc2ccccc2c(=O)n1CC1CCCO1)C(=O)NCc1cccnc1 (stereo not drawn) | -23.5%
51 | O=C(CCc1c[nH]c2ccccc12)OCc1ccc(Br)cc1 | 10.2%
52 | Cc1cccc(-c2n[nH]c(=S)n2Cc2ccccc2)c1 | -2.87%
53 | Cn1c(C(=O)NCc2ccccn2)cc2c(=O)n3ccccc3nc21 | -1.42%
54 | Oc1ccc(C(c2nnnn2CCc2ccccc2)N2CCN(c3nc4ccccc4s3)CC2)cc1 (stereo not drawn) | 9.25%
55 | CCOC(=O)CSc1nc(N)cc(=O)[nH]1 | 7.78%
56 | O=C(NC1CCOCC1)C1CCC(=O)N(Cc2cccc(C(F)(F)F)c2)C1 (stereo not drawn) | 13.7%
57 | Cc1ccc(C(C)C)cc1OCCCCN1CCCC1 | -49%
58 | CCCCNC(=O)CCn1nc(-c2ccc(Cl)cc2)ccc1=O | -23.4%
59 | Cc1ccc(NC(=O)COc2ccccc2C(=O)NCc2ccccc2)cc1 | -31.1%
60 | CC(=O)Nc1ccc(SC[C@H](CC(C)C)N2CCN(CCc3ccccc3)CCC2=O)cc1 | -59.1%
61 | O=C1CSc2ccc(C(=O)Nc3cccc(S(=O)(=O)Nc4ccc(Br)cc4)c3)cc2N1 | 15%
62 | CCCCn1nc(C(=O)N2CCc3ccccc32)c2ccccc2c1=O | -28.4%
63 | O=C(C1CCCN(S(=O)(=O)c2cccc3nsnc23)C1)N1CCCCCC1 (stereo not drawn) | -16.8%

Row | SMILES | hERG current change (%, negative = inhibition) at 10uM
64 | Cc1ccc(-c2noc(CN(C)C(=O)c3ccc(Br)o3)n2)cc1 | -18.7%
65 | Cc1cc(C)n2nc(C(=O)OCC(=O)N3C(C)CCCC3C)nc2n1 (stereo not drawn) | 21.5%
66 | CCOC(=O)c1sc(NC(=O)c2ccco2)nc1C | 13.3%
67 | COc1ccc(/C=N\NC(=O)c2ccc(-c3ccccc3)cc2)cc1COC(C)=O | -0.748%
68 | CCCCn1c(SCC(=O)Nc2cccc(C)n2)nnc1-c1ccco1 | -76%
69 | CSc1ccc(/C=N/N2CCN(Cc3ccc(Cl)cc3)CC2)cc1 | 8.01%
70 | COC(=O)c1sccc1NC(=S)N1CCCCC1C (stereo not drawn) | -25.6%
71 | Cc1nn(Cc2ccc(Cl)cc2Cl)c(C)c1NC(=O)C1C2CCC(O2)C1C(=O)O (stereo not drawn) | -9.88%
72 | O=C(c1ccc(N2CCCC2)c([N+](=O)[O-])c1)N1CCN(S(=O)(=O)c2ccc(Cl)cc2)CC1 | -36.2%
73 | O=C(C1CC(=O)N(c2ccccc2)C1)N1CCC(c2nc3ccccc3[nH]2)CC1 (stereo not drawn) | 9.08%
74 | N#Cc1ccc(CSc2nnc(-c3ccncc3)n2CCc2ccccc2)cc1 | -74.1%
75 | O=[N+]([O-])c1ccc(N2CCCCC2)cn1 | 8.92%
76 | Cc1cccn2c(=O)c(/C=C(\C#N)C(=O)NCc3ccccc3)c(N3CCC(C(N)=O)CC3)nc12 | -29.1%
77 | Cc1ccc2nc(-c3cccnc3)cc(C(=O)N3CCN(c4ccc([N+](=O)[O-])cc4)CC3)c2c1 | -68.2%
78 | Cc1cnc([N+](=O)[O-])n1CCOC(=O)c1cccc(F)c1 | -3.45%
79 | O=C(Nc1ccc(CN2CCOCC2)cc1)c1cc2ccccc2o1 | -50.2%
80 | COc1cccc2c(=O)cc(C)n(CC(=O)Nc3ccc(C)c(C)c3)c12 | -5.88%
81 | O=c1c2cc(N3CCOCC3)ccc2[nH]c(=S)n1CCCN1CCCC1 | -4.98%
82 | Cc1ccc(S(=O)(=O)NCc2n[nH]c(=S)n2C)cc1 | 21%
83 | CCc1ccc(CNCc2cccs2)cc1.Cl | -22.9%
84 | O=C(Nc1ccc(F)cc1)N1CCN(CCc2ccccc2)CC1 | -52.3%
